Laboratory results taken from PubChem BioAssay (EPA / NIEHS).
Inconclusive results are not listed. The source holds several records for some structures; these can differ, active in one and inactive in another. Active and inactive are the calls of the source. How the source made its calls, unless noted: active means hit-call score of the fitted dose curve at least 0.9, where 1 is the maximum; inactive means score below 0.9.

Columns and labels:
[1] = CCTE_Shafer_MEA_dev_firing_rate_mean: CCTE's Neural Network Formation Assay for Mean Firing Rate, Shafer Lab (AID 2284031);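 on AC50: curve fitted for loss of firing so AC50 reflects decreased mean firing rate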
In short: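 Read-out: spike count/recording length, averaged over active electrodes, then AUC across days 5, 7, 9, 12. Rat cortical cultures on MEA; continuous 12-day exposure, media and treatment renewed DIV 5, 9; DMSO baseline.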

[2] = CCTE_Shafer_MEA_dev_active_electrodes_number: CCTE's Neural Network Formation Assay for Number of Active Electrodes, Shafer Lab (AID 2284040; active means hit-call score of the fitted dose curve at least 0.9, where 1 is the maximum;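 on AC50: potency for loss of active electrodes versus DMSO so lower counts are hits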)
In short: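 Developing rat cortical networks on MEAs, exposed DIV 0–12. Value is the AUC of active-electrode counts (≥5 spikes/min) from days 5, 7, 9, 12, relative to DMSO.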

[3] = CCTE_Shafer_MEA_dev_burst_rate: CCTE's Neural Network Formation Assay for Burst Rate, Shafer Lab (AID 2284042);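 on AC50: potency for loss of burst rate below DMSO control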
In short: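 Cells plated, treated day 0; recorded DIV 5, 7, 9, 12; fed and re-treated DIV 5, 9. Endpoint: bursts per recording time, active-electrode well mean, trapezoidal AUC, fitted in decreasing direction against DMSO baseline.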

[4] = CCTE_Shafer_MEA_acute_interburst_interval_mean: CCTE's Neural Acute Assay for Mean Interburst Interval, Shafer Lab (AID 2284016);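 further: percent change of mean interburst interval versus each well's own pre-dose baseline; curves fitted for decrease in interburst interval relative to DMSO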
In short: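 Rat cortical cultures, DIV 13/15; 20 min equilibration, 40 min baseline, compound 0.03-40 uM, 40 min re-recording, 37 C. Spikes detected at 8x rms noise (300-5000 Hz band-pass). Endpoint: % change in interburst interval, fitted in loss direction vs DMSO.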

[5] = CCTE_Shafer_MEA_acute_burst_percentage_mean: CCTE's Neural Acute Assay for Percentage of Spikes in a Burst, Shafer Lab (AID 2284017)
In short: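 Rat cortical cultures, DIV 13/15, 37 C. Spikes detected at 8x rms noise (300-5000 Hz band-pass). Burst spikes/total spikes averaged across electrodes per well; % change post- vs pre-treatment (40 min each), loss-of-signal fit vs DMSO.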

[6] = CCTE_Shafer_MEA_acute_burst_percentage_std: CCTE's Neural Acute Assay for Standard Deviation of Burst Percentage, Shafer Lab (AID 2284018);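 further: fitted in the negative direction so actives lower burst percentage SD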
In short: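 Primary rat cortical neurons on 16-electrode MEA wells were recorded 40 min at baseline (DIV 13 or 15), then 40 min after compound (0.03-40 uM), at 37 C. Well value is SD across electrodes of spikes-in-bursts/total spikes; endpoint is percent change, DMSO-referenced.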

[7] = CCTE_Shafer_MEA_acute_per_network_burst_spike_number_mean: CCTE's Neural Acute Assay for Average Number of Spikes in a Network Burst, Shafer Lab (AID 2284019)
In short: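 Acute exposure of rat primary cortical networks (DIV 13/15) on MEAs; adaptive spike detection at 8x rms noise, 37 C. Percent change in spikes per network burst after 40 min with compound (0.03-40 uM), negative direction vs DMSO.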

[8] = CCTE_Shafer_MEA_acute_per_network_burst_spike_number_std: CCTE's Neural Acute Assay for Standard Deviation of Number of Spikes in a Network Burst, Shafer Lab (AID 2284020);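 further: fitted for decrease in spike-number SD versus DMSO so actives lower it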
In short: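 Acute MEA exposure, rat cortical neurons, 0.03-40 uM. Per-well % change versus own baseline; DMSO as negative control.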

[9] = CCTE_Shafer_MEA_acute_per_network_burst_electrodes_number_mean: CCTE's Neural Acute Assay for Mean Number of Electrodes in a Network Burst, Shafer Lab (AID 2284021);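 further: curves fitted for decreases only so hits reduce electrodes per burst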
In short: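 Cultures of rat cortex neurons were exposed on DIV 13 or 15 to compounds at 0.03-40 uM in at least three wells each. Activity over 40 min before and 40 min after exposure at 37 C gave the percent change in electrodes per network burst.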

[10] = CCTE_Shafer_MEA_acute_network_burst_percentage: CCTE's Neural Acute Assay for Percentage of Network Bursts, Shafer Lab (AID 2284022);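 further: curves fitted for loss so actives lower network burst percentage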
In short: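 Cortical neurons from rat were grown over microelectrode arrays and used on day 13 or 15 in vitro. Wells with at least 10 active electrodes received test chemical at 0.03-40 uM. Activity during 40 min of exposure was compared with the preceding 40-min baseline.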

[11] = CCTE_Shafer_MEA_acute_cross_correlation_area: CCTE's Neural Acute Assay for Area of Cross Correlation, Shafer Lab (AID 2284024);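 further: rat primary cortical neuron networks on 48-well MEA at DIV 13 or 15 with 40 min exposure; area under pooled inter-electrode spike cross-correlation near zero lag as percent change from own baseline; curves fitted for loss of cross-correlation area so actives lower synchrony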
In short: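 Acute exposure of mature rat cortical networks (day 13 or 15 post-plating) to 0.03-40 uM compound. Spontaneous spiking on MEA, 40 min pre- and post-dose at 37 C.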

[12] = CCTE_Shafer_MEA_acute_cross_correlation_HWHM: CCTE's Neural Acute Assay for Cross Correlation at Half Width at Half Maximum, Shafer Lab (AID 2284026);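 further: spontaneous network firing of rat primary cortical neurons on multiwell microelectrode arrays; percent change per well from pre-dose baseline in spike cross-correlogram half width; hits are a decrease in cross-correlogram half width relative to DMSO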
In short: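 Primary cortex (rat), MEA, DIV 13/15; compound 0.03-40 uM; 40 min pre + 40 min post at 37 C; spike threshold 8x rms; wells need ≥10 active electrodes; endpoint = % change in cross-correlogram HWHM vs baseline, DMSO negative control.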

[13] = CCTE_Shafer_MEA_acute_synchrony_index: CCTE's Neural Acute Assay for Synchrony, Shafer Lab (AID 2284027);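 further: network synchrony index of spontaneous spiking in primary rat cortical neurons on MEAs; fitted for loss of signal so actives lower synchrony relative to DMSO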
In short: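 Rat cortical cultures, DIV 13/15; spikes detected at 8x rms noise, 300-5000 Hz band-pass. Compound 0.03-40 uM, ≥3 wells; 40-min pre- and post-exposure recordings, 37 C. Readout: % change in synchrony index; loss-of-signal fit vs DMSO.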

[14] = biological target: Estrogen receptor (Homo sapiens) (UniProt P03372); experiment: CCTE_Deisenroth_AIME_384WELL_LUC_Active: CCTE's 384-well Estrogen Receptor Transactivation Assay with AIME metabolic competence (ERTA luciferase; metabolism positive), Deisenroth Lab (AID 2284030; active means hit-call score of the fitted dose curve at least 0.9, where 1 is the maximum)
Chain of Estrogen receptor (Homo sapiens) (P03372 whole entry, looked up): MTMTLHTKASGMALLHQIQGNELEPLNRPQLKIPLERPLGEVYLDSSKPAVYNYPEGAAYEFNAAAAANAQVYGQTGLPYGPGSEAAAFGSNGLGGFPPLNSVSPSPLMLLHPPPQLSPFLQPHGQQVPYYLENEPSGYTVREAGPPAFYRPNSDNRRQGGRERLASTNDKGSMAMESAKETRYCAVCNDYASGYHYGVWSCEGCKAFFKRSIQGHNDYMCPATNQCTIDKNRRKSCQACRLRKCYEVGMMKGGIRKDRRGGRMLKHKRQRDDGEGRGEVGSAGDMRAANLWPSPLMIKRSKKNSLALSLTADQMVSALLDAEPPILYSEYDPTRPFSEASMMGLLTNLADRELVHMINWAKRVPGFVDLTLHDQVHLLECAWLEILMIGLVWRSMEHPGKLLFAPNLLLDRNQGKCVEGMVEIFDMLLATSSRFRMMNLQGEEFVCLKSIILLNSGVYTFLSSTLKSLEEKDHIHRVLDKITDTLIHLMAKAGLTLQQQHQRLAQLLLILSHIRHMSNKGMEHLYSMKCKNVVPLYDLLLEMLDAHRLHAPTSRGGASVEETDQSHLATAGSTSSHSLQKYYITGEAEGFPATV
In short: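 In this metabolism-positive format, a 2-hour exposure to alginate-immobilized rat S9 precedes a 24 hour luciferase transactivation readout in VM7Luc4E2 cells. Dosing spans 10 concentrations from 0.002 to 200 uM.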

[15] = biological target: Estrogen receptor (Homo sapiens) (UniProt P03372); experiment: CCTE_Deisenroth_AIME_384WELL_LUC_Inactive: CCTE's 384-well Estrogen Receptor Transactivation Assay without AIME metabolic competence (ERTA luciferase; metabolism negative), Deisenroth Lab (AID 2284038; active means hit-call score of the fitted dose curve at least 0.9, where 1 is the maximum;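 further: VM7Luc4E2 breast cells given medium preincubated 2 h with S9-free microspheres; hits raise estrogen receptor luciferase signal so potencies reflect agonists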)
In short: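 Metabolism-negative mode: AIME lids stamped in alginate-water, no hepatic S9. 2 h chemical incubation → medium onto VM7Luc4E2 ERTA, 24 h. Readout luciferase luminescence; gain-of-signal fit vs 17beta-estradiol. Conc. 0.002 - 200 uM.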

[16] = CCTE_Deisenroth_AIME_384WELL_CTox_Inactive: Cytotoxicity Assessment (CTOX) in CCTE's 384-well Estrogen Receptor Transactivation Assay without AIME metabolic competence (metabolism negative), Deisenroth Lab (AID 2284039; active means hit-call score of the fitted dose curve at least 0.9, where 1 is the maximum;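 further: cell viability via live-cell protease substrate cleaved to fluorescent probe; cells exposed 24 h to medium preincubated 2 h with alginate-water beads without S9; loss of fluorescence signal means loss of viability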)
In short: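 Metabolism-negative arm: chemicals (10-point, 0.002 - 200 uM) preincubated 2 h with alginate-water lids, medium moved onto VM7Luc4E2 cells for 24 h. Fluorescent live-cell protease readout; bidirectional curve fit.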

[17] = biological target: Estrogen receptor (Homo sapiens) (UniProt P03372); experiment: CCTE_Deisenroth_AIME_384WELL_LUC_Shift: CCTE's 384-well Estrogen Receptor Transactivation Assay with AIME metabolic competence data shift (ERTA luciferase; difference in metabolism positive and negative), Deisenroth Lab (AID 2284041);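 further: shift is response with S9 minus without S9 so positive means metabolism raised ER signal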
In short: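 Here, parent compounds undergo 2 h phase I metabolism by PB/BNF-induced rat S9 before 24 h transactivation in VM7Luc4E2 cells; the curve models S9-positive minus S9-negative response over a 10-point series.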

O=C(O)C=C(C(F)(F)F)C(F)(F)F
outcome [1]: inactive | outcome [2]: inactive | outcome [3]: inactive

C=CC(=O)OCC(F)(F)C(F)(F)C(F)(F)C(F)(F)COC(=O)C=C
AC50 [1]: 4.34 µM (active) | AC50 [2]: 4.2 µM (active) | AC50 [3]: 4.18 µM (active)

CC(CCl)OP(=O)(OC(C)CCl)OC(C)CCl (stereo not drawn)
outcome [1]: inactive | AC50 [2]: 50 µM (active) | outcome [2]: inactive | outcome [3]: inactive

OCC(F)(F)C(F)(F)C(F)(F)F
outcome [1]: inactive | outcome [2]: inactive | outcome [3]: inactive

FC(F)(F)C(F)(F)C(F)(F)C(F)(F)C(F)(F)CCI
outcome [1]: inactive | AC50 [2]: 15 µM (active) | outcome [3]: inactive

CCCCCCOC(=O)c1ccccc1O
outcome [4]: inactive | outcome [5]: inactive | outcome [6]: inactive | outcome [7]: inactive | outcome [8]: inactive | outcome [9]: inactive | outcome [10]: inactive | outcome [11]: inactive | outcome [12]: inactive | outcome [13]: inactive

O=S(=O)(OCC(F)F)C(F)(F)F
outcome [1]: inactive | outcome [2]: inactive | outcome [3]: inactive

Cc1ccc(S(=O)(=O)OCC(F)(F)C(F)(F)C(F)(F)C(F)(F)C(F)(F)C(F)F)cc1
outcome [1]: inactive | outcome [3]: inactive

O=S(=O)(OCCOC(F)(F)F)C(F)(F)F
outcome [1]: inactive | outcome [2]: inactive | outcome [3]: inactive

OCCCC(F)(F)C(F)(F)C(F)(F)F
outcome [1]: inactive | outcome [2]: inactive | outcome [3]: inactive

CC(C)(C)C(=O)CC(=O)C(F)(F)C(F)(F)C(F)(F)F
outcome [1]: inactive | AC50 [2]: 25.2 µM (active) | outcome [3]: inactive

OCC(F)(F)C(F)(F)C(F)(F)C(F)F
outcome [1]: inactive | outcome [2]: inactive | outcome [3]: inactive

O=C(O)C(F)(F)C(F)(F)C(F)F
outcome [1]: inactive | outcome [2]: inactive | outcome [3]: inactive

O=C(O)C(F)(F)C(F)(F)C(F)(F)C(F)(F)C(F)(F)C(F)(F)C(F)(F)C(F)(F)Cl
outcome [1]: inactive | outcome [2]: inactive | outcome [3]: inactive

CCCCCCC(C)OC(=O)CCCCC(=O)OC(C)CCCCCC (stereo not drawn)
outcome [14]: inactive | outcome [15]: inactive | outcome [16]: inactive | outcome [17]: inactive
